FLuc counter: counter-screen for miR-21 project: firefly luciferase inhibitors or activators | P08659 | purified FLuc, Km substrates, luminescence inhibition | Potency, µM (series often up to 57.5 µM), inactives show at the highest dose activity change, negative = inhibition, usual class: inhibitors | actives 6.9% (n = 360,000);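 also: plate controls were vehicle for no effect and reference inhibitor for full effect; nearly all actives have a fitted effect of over 55% in size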
Target sequence (P08659 whole entry, looked up): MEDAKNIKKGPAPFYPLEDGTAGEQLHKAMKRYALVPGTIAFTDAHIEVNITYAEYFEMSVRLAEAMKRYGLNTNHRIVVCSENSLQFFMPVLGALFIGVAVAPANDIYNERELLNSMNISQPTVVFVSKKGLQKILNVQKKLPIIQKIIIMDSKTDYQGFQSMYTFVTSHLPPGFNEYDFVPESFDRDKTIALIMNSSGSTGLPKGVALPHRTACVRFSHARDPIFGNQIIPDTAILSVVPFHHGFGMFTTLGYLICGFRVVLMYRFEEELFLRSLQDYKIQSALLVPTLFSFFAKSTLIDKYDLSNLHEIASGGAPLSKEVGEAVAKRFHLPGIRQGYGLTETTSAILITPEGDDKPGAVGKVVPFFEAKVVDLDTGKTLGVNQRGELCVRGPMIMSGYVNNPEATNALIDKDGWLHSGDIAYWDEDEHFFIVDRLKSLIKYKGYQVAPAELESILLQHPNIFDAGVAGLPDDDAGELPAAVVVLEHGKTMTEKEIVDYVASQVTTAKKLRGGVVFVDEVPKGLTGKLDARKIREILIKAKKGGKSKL
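Purified P. pyralis luciferase, 10 nM final, with Km-level 10 uM D-luciferin and 10 uM ATP in 50 mM Tris acetate pH 7.5, 10 mM Mg acetate, 0.01% Tween-20, 0.05% BSA; 6-point qHTS titration about 60 µM downward; luminescence read.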
Rab9 prom act: Rab9 promoter activation; Huh7 Rab9 promoter-luciferase reporter, luminescence, 24 h; Potency, µM (series often up to 9.22 µM), for inactives: at the top dose activation, negative = inhibition, most hits filed as activators; actives 2.8% (n = 320,000); AID 485297; also: % of control where 0% means no effect; nearly all actives have a fitted effect of over 60% in size
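Promoter activation is measured as luciferase luminescence in Huh7 cells stably transfected with a Rab9 promoter–luciferase construct, following 24 h compound exposure at 37 °C and 10 min reagent incubation at ambient temperature.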
SMN2 splice enh: increases expression of the SMN2 splice variant; actives 2.8% (n = 210,000); AID 1458; HEK293 SMN2-luciferase splicing reporter, luminescence, 30-36 h; Potency, µM (series often up to 46.1 µM), inactives show at the highest dose activity change, positive = activation, usual class: activators; also: % of control where 0% means no effect; nearly all actives have a fitted effect of over 55% in size
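qHTS luciferase splicing reporter: luminescence rises when SMN2 exon 7 is included in transfected HEK293 cells. Compound exposure lasted 30-36 h at 37C, with 4.5 mM final sodium butyrate as control, followed by a ONE-Glo read.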
ELG1 repair inh: inhibitors of ELG1-dependent DNA repair in HEK293T cells; Potency, µM (top dose mostly 46.1 µM), for the others: top-dose activity change, negative = inhibition, most hits filed as inhibitors; HEK293T ELG1-luciferase reporter, luminescence, 16 h; DNA damage induced by 5-fluorouridine; actives 2.3% (n = 330,000); also: % is scaled to controls: 0 for no effect and ±100 for the full control effect; nearly all actives have a fitted effect of over 55% in size
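Step one: seed 2,000 cells per well. Step two: pin-transfer compound or DMSO alongside 5-fluorouridine. Step three: incubate 16 hr, 37 °C, 5% CO2. Step four: add ONE-Glo, wait 30 min, read luminescence.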
ELG1 genotox: inducers of genotoxicity in HEK293T ELG1-luciferase cells | Potency, µM (titrated, usually from 46 µM), for the others: top-dose activity change, positive = activation, hits mostly activators | HEK293T ELG1-luciferase reporter, luminescence, 16 h | AID 504466 | actives 1.3% (n = 330,000); also: % of control where 0% means no effect; nearly all actives have a fitted effect of over 60% in size
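Genotoxic stress is detected as increased luminescence from luciferase-tagged ELG1 in HEK293T cells, measured with ONE-Glo after a 16 hr treatment at 37 °C.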
NPC1 promoter act: NPC1 promoter activation. Huh7 NPC1 promoter luciferase reporter, 24 h. Potency, µM (highest dose often 9.22 µM), inactives show top-dose activation, most hits filed as activators. actives 2.4% (n = 320,000). AID 485313; also: % of control where 0% means no effect; nearly all actives have a fitted effect of over 60% in size
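Luminescence from an NPC1 promoter-driven luciferase reporter in stably transfected Huh7 cells was measured after 24 h compound treatment at 37 °C, followed by 10 min ambient incubation with luciferase detection reagent.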
* = called active by the depositor; ? = inconclusive; · = not tested or not shown; [ ] = another dose, or the depositor's remark. Sampled rows, rich in hits. Any-hit rate of the full collection: about 9.3%. Calls follow the shape of the dose curve; as a rule, active = well fitted curve in the direction sought with a large enough effect; inconclusive = small, poorly fitted or top-dose-only effect, or another doubt; inactive = no such curve, though single readings can be large; an effect the other way counts as inactive or inconclusive. Potency is read from the fitted curve at half-maximal effect.

SMILES	FLuc counter	Rab9 prom act	SMN2 splice enh	ELG1 repair inh	ELG1 genotox	NPC1 promoter act
COc1ccc2c(c1)c1ncnc(N3CCN(Cc4ccc5c(c4)OCO5)CC3)c1n2C	2.7%	-5.3%	-22.7%	16.4µM*	-17.1%	-10.9%
O=C(COC(=O)c1cccnc1SCC(=O)NCc1ccccc1)NCc1ccccc1	2.69µM*	11.4%	25.1%	-12.2%	4.2%	0.7%
NC(=O)C1CCN(c2nc(-c3ccc(Br)cc3)cs2)CC1	-13.1%	2.51µM*	3.98µM*	?	6.51µM*	?
Cc1cccc(N2CCN(C(=O)c3cc4ccc5cccnc5c4[nH]3)CC2)c1C	-13.8%	·	·	·	·	·
CC(C)c1ccc(/C=C2\SC(=O)N(CC(=O)NCCCn3ccnc3)C2=O)cc1	0.601µM*	3.55µM*	·	?	?	?
COc1cccc(CNc2cccc3cccnc23)c1O	?	14.2%	0.2%	?	?	17.9%
O=C(Nc1ccc(N2CCOCC2)c(Cl)c1)c1ccc2c(c1)OCCO2	?	6.2%	·	?	-1.4%	-0.2%
COC(=O)c1cc(OC)c(OC)cc1NC(=O)c1ccco1	-6.4%	2.1%	-12.0%	23.1µM*	2.6%	1.3%
c1ccc(-c2nnc3sc(-c4ccncc4)nn23)cc1	-3.0%	-5.7%	4.47µM*	2.5%	-6.8%	-0.8%
N#Cc1cccc(N=c2ssnc2Cl)c1	19µM*	-4.2%	-18.0%	?	-0.3%	0.8%
CCCCN1C(=O)/C(=c2\sc3nc(=O)c(-c4ccccc4)nn3c2=O)c2ccccc21	0.0%	0.1%	-16.3%	-0.3%	1.4%	2.9%
CC1CN(C(=O)c2ccn(C)n2)CC(C)O1 (stereo unspecified)	1.1%	1.0%	6.3%	8.3%	-1.0%	-2.2%
O=C(COC(=O)CC(c1ccccc1)c1ccccc1)NCc1ccc(Cl)cc1	-2.3%	-7.4%	-1.3%	16.4µM*	1.2%	-0.3%
Cc1ccc(Nc2cc(-n3cccn3)ncn2)c(C)c1	10.7µM*	2.51µM*	23.8%	?	7.31µM*	3.55µM*
CC1CCCC(C)N1S(=O)(=O)c1ccc(NC(=O)c2ccccc2C(=O)N2CCOCC2)cc1 (stereo unspecified)	4.1%	-3.4%	-4.8%	7.1%	0.2%	1.1%
O=C(Nc1ccccc1)Nc1cccc(Cl)c1Cl	10.7µM*	15.9%	-22.0%	?	13.9%	21.1%
COC(=O)c1ccsc1NC(=O)c1ccc2c(c1)OCCO2	19µM*	16.7%	·	?	14.4%	-1.4%
O=C(CCCN1C(=O)c2ccccc2C1=O)Nc1nncs1	-0.8%	4.1%	-8.2%	13.8%	-1.3%	-7.7%
COc1ccc(/C=N/NC(=O)C(=O)/C=C2\NC3(CCCC3)Cc3ccccc32)cc1	-10.9%	-0.2%	-14.7%	23.1µM*	-8.3%	-2.2%
CCN(CC)c1ccc(/C=N/NC(=O)Cc2ccc(OC)c(OC)c2)cc1	?	-12.7%	·	-4.4%	0.6%	-0.3%
CN1N=C2c3ccccc3CCC2C1c1ccc(F)cc1 (stereo unspecified)	?	2.51µM*	·	?	16.9%	?
COc1ccc(NC(=O)Cc2cccs2)c(OC)c1	-17.6%	5.1%	-1.7%	?	7.0%	15.9%
O=C(CC1S/C(=N/N=C/c2cccs2)NC1=O)Nc1ccc(Cl)c(Cl)c1 (stereo unspecified)	1.1%	-2.6%	5.8%	?	-0.9%	-10.7%
COC(=O)C(N)Cc1ccc(Cl)cc1 (stereo unspecified)	-1.4%	1.4%[46.1 µM]	-1.3%	11.2%	1.5%	-7.6%[46.1 µM]
CCN(CC)c1ccc(/C=N/NC(=O)c2ccc3c(c2)OCCO3)cc1	7.57µM*	-0.1%	·	?	3.7%	15.4%
SMILES	FLuc counter	Rab9 prom act	SMN2 splice enh	ELG1 repair inh	ELG1 genotox	NPC1 promoter act
Cc1nc(-c2ccccc2Cl)sc1C(=O)/C=C/N(C)C	16.9µM*	1.78µM*	?	?	?	3.16µM*
Cc1ccc(C(=O)NCC(=O)OCC(=O)c2cc(C)n(Cc3ccco3)c2C)cc1	23.9µM*	-2.6%	·	20.7%	6.0%	-1.3%
O=C(Cc1c(F)cccc1Cl)Nc1nc2ccccc2s1	26.9µM*	?	-6.0%	?	8.5%	19.7%
COc1ccc(/C(C)=N/NC(=O)c2cc(-c3cccnc3)nc3ccccc23)cc1	0.1%	-1.6%	14.5%	9.7%	18.9%	-2.2%
COc1ccc(NC(=O)Cn2c(=O)n(Cc3ccco3)c(=O)c3oc4ccccc4c32)cc1Cl	-11.1%	·	·	·	·	·
Cn1c(=O)n(C)c2cc(NS(=O)(=O)c3ccc(C(C)(C)C)cc3)c(NCc3ccccc3)cc21	?	·	5.62µM*	·	·	·
COc1cc2c(cc1NC(=O)COc1ccccc1OC)oc1ccccc12	3.0%	-4.4%	6.4%	0.0%	?	13.5%
O=C1CSC(c2cn(-c3ccccc3)nc2-c2cc3ccccc3o2)N1Cc1ccccc1 (stereo unspecified)	?	2.2%	-8.3%	?	-1.5%	-2.6%
CC(=O)Oc1ccc(C(=O)Nc2cccc(C(=O)Nc3ccccc3C(=O)O)c2)cc1	10.7µM*	1.7%	·	3.2%	-5.6%	-3.3%
CSc1ccc(/C=C(\NC(=O)c2ccc(C)cc2)C(=O)NN)cc1	-6.1%	7.2%	·	18.3µM*	-3.5%	5.9%
COc1ccc2cc(-c3ccccc3)ncc2c1	0.536µM*	0.447µM*	·	?	2.91µM*	0.562µM*
CCOc1ccc(-n2c(=S)sc3c(=O)[nH]c(SCC(=O)N4CCC(C)CC4)nc32)cc1	1.4%	-6.1%	-47.7%	-10.0%	-1.4%	6.2%
c1ccc(-c2cc(-c3ccccc3)on2)cc1	0.757µM*	1.41µM*	·	?	5.8µM*	1.41µM*
Cc1ccc(-c2cc(C(F)(F)F)c(C#N)c(=O)[nH]2)cc1	-1.0%	-3.1%	-1.3%	1.0%	-4.8%	-1.1%
COc1cc(NC(=O)c2ccc(-c3nc(COc4ccccc4)c(C)o3)cc2)cc(OC)c1	3.7%	·	·	·	·	·
Cc1ccc(-c2ccc(SCC(=O)Nc3ccc4c(c3)OCCO4)nn2)cc1	1.9µM*	15.5%	23.4%	?	11.1%	17.6%
NC1=NC(=O)/C(=C/c2cccc(F)c2)S1	-0.8%	3.5%	·	8.2%	-0.1%	-8.0%
CCOC(=O)c1ccc(NC(=O)CSc2nc(SC)ns2)cc1	?	·	20.0%	·	·	·
Cc1ccc(/C=C/C(=O)NCCCc2ccccc2)cc1	-26.0%	-0.8%	-10.2%	?	-3.4%	1.2%
CC(C)Cc1nnc(NC(=O)CCC(=O)N2CCC(C)CC2)s1	2.3%	-2.0%	·	2.1%	-0.8%	-16.0%
COc1ccc2cc1Oc1ccc(cc1)C[C@H]1c3c(cc4c(c3Oc3cc5c(cc3OC)CCN(C)[C@@H]5C2)OCO4)CCN1C	6.1%	-25.5%	·	-26.4%	18.6%	-34.7%

Compound activity from PubChem BioAssay.
